# According to PubChem BioAssay (NCATS):
# Inconclusive results are not listed. Values without a mark were called inactive. Active and inactive are the calls of the source. The call rests on the fitted dose curve; in most records, active means well fitted inhibition curve with a large enough effect; inconclusive means small, poorly fitted or top-dose-only effect; inactive means flat fitted curve, though single readings scatter. Where a SMILES comes first, the peptide text is derived from it. Bridges are numbered along the chain shown (N, C = ends). [ ]: non-standard residue; d: D form. hArg = N=C(N)NCCCC[C@H](N)C(=O)O; Mpa = O=C(O)CCS
# Target: Ubiquitin carboxyl-terminal hydrolase 1 (Homo sapiens) (UniProt O94782)
# Assay: Inhibitors of USP1/UAF1: Pilot qHTS (AID 504865);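 further: rhodamine fluorescence freed from ubiquitin-rhodamine substrate followed over time; top concentration of the series differs between compounds; nearly all actives have a fitted effect of over 35% in size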
# Details: purified USP1/UAF1, Ub-rhodamine cleavage fluorescence; series mostly up to 114 µM; activity change, negative = inhibition: at the top concentration
# From the text: Deubiquitinating enzymes (DUBs) are a class of enzymes that can cleave isopeptide bond formed between the C-terminal carboxylate of ubiquitin and a lysine side-chain amino group on the target protein. Among them, ubiquitin specific proteases (USPs) constitute the largest DUB family. Human USPs are emerging as promising targets for pharmacological intervention because of their connection to a number of human diseases, including prostate, colon and breast cancer (1, 2), pediatric acute lymphoblastic leukemia (3), and familial cylindromatosis (4). The advantage of inhibiting USPs lies in the potential specificity of therapeutic intervention that can lead to better efficacy and reduce nonspecific side effects.
# In a collaboration between the University of Delaware and the NIH Chemical Genomics Center, a high-throughput screen assay was developed to screen for USP1/UAF1 inhibitors. This miniaturized assay has a fluorescent read-out and is used to screen the NIH Molecular Libraries Small Molecule Repository (MLSMR) in order to identify a small molecule that inhibits USP1.
# NIH Chemical Genomics Center [NCGC]
# NIH Molecular Libraries Probe Centers Network [MLPCN]
# Assay Submitter (PI): Zhihao Zhuang, University of Delaware
# 1. Priolo, C., et al. (2006) The isopeptidase USP2a protects human prostate cancer from apoptosis. Cancer Res 66, 8625-8632
# 2. Popov, N., et al. (2007) The ubiquitin-specific protease USP28 is required for MYC stability. Nat Cell Biol 9, 765-774
# 3. De Pitta, C., et al. (2005) A leukemia-enriched cDNA microarray platform identifies new transcripts with relevance to the biology of pediatric acute lymphoblastic leukemia. Haematologica 90, 890-898
# 4. Kovalenko, A., et al. (2003) The tumour suppressor CYLD negatively regulates NF-kappaB signalling by deubiquitination. Nature 424, 801-805
# 3 microliters of reagents (buffer in columns 3 and 4 as negative control and 1nM USP1/UAF1 complex in columns 1, 2, and 5-48) are dispensed into Greiner black solid bottom 1536-well assay plates. Compounds are then transferred via Kalypsys pin tool equipped with 1536-pin array (10nl slotted pins, V&P Scientific, San Diego, CA). Following an incubation step of 15 min at room temperature, 1ul of Ub-Rho substrate (150nM final concentration) is added to initiate the reaction. The plates are immediately centrifuged at 1000 rpm for 15 seconds, and subsequently transferred to a ViewLux high-throughput CCD imager (PerkinElmer) wherein kinetic measurements of fluorescence are acquired using 480 nm excitation/540 nm emission filter set (6 reads every 60 seconds, see Table 1). All reagents are diluted in an assay buffer consisting of 50mM HEPES (pH 7.8), 0.5mM EDTA, 0.1 mg/ml BSA, 1mM TCEP, and 0.01% Tween-20.
# On the % scale 0 is the no-effect control and ±100 the full control effect.
# Sequence of Ubiquitin carboxyl-terminal hydrolase 1 (Homo sapiens) (O94782 whole entry, looked up): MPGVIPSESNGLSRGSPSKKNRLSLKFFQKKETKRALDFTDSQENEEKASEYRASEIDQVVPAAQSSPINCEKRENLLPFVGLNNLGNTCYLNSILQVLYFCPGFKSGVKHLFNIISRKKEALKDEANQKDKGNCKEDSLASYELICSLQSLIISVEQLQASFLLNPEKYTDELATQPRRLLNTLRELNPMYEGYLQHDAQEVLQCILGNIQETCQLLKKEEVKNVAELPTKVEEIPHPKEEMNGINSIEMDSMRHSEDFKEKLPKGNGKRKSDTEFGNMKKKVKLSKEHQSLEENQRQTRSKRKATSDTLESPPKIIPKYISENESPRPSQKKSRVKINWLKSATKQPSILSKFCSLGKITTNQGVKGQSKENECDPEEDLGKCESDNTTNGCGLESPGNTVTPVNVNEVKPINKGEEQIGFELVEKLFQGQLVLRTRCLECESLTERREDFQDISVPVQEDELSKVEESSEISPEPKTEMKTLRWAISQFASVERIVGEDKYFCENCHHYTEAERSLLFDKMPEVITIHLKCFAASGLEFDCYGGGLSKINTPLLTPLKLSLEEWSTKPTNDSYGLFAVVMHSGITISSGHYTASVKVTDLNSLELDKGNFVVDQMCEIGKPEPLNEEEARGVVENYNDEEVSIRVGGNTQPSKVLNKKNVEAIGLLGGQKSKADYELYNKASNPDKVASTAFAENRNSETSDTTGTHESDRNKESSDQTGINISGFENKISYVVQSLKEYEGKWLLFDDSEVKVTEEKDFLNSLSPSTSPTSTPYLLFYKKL
Structure (SMILES),"activity change, negative = inhibition",Potency
CC(O)CCCCn1c(=O)c2c(ncn2C)n(C)c1=O (stereo not given),-6.47%,
C[N+](C)(C)CC[N+]1(C)Cc2c(Cl)c(Cl)c(Cl)c(Cl)c2C1,,inactive
CC(=O)Oc1cccc(C)c1,-1.45%,
CCCCOC(=O)c1ccc(N)cc1,,inactive
O[C@@H]1CO[C@H]2[C@@H]1OC[C@@H]2O,-2.92%,
CN1C[C@@H]2C[C@H]1CN2c1cc2c(cc1F)c(=O)c(C(=O)O)cn2C1CC1,-8.74%,
CCOC(=O)c1cccnc1,4.65%,
O=C(CCBr)N1CCN(C(=O)CCBr)CC1,-12.4%,
CCCNC(C)(C)COC(=O)c1ccccc1,1.93% [at 54.9 µM],
c1ccc2[nH]ccc2c1,0.247%,
C[C@H]1COc2c(C3(N)CC3)c(F)cc3c(=O)c(C(=O)O)cn1c23,-6.14%,
Cc1onc(-c2ccccc2)c1-c1ccc(S(N)(=O)=O)cc1,-8.41%,
CNc1c2c(nn1C)CCCC2,-14.5%,
O=C(O)c1cc(=O)c2ccccc2o1,-0.842%,
O=C(O)Cc1ccc(CCNS(=O)(=O)c2ccc(Cl)cc2)cc1,-5.75%,
CC(=O)Nc1ccc(OCCOCCOc2ccc(NC(C)=O)cc2)cc1,-8.26%,
NC(=O)[C@@H]1CSSCCC(=O)N[C@@H](CCCCN=C(N)N)C(=O)NCC(=O)N[C@@H](CC(=O)O)C(=O)N[C@@H](Cc2c[nH]c3ccccc23)C(=O)N2CCC[C@H]2C(=O)N1 ([Mpa][hArg]GDWPC-NH2; disulfide 1-7),-13%,
CNCc1ccccc1,-2.63%,
COc1nccnc1NS(=O)(=O)c1ccc(N)cc1,0.411%,
Nc1ccc(S(=O)(=O)c2ccc(N)cc2)cc1,,inactive

Structure (SMILES),"activity change, negative = inhibition",Potency
CC[N+](C)(CC)CCOC(=O)C1c2ccccc2Oc2ccccc21,9.61% [at 54.9 µM],
COc1ccccc1OCC(O)CO (stereo not given),2.9%,
COc1cc(O)cc(O)c1,-13.3%,
NC(=O)NC1NC(=O)NC1=O (stereo not given),-1.63%,
CCCCC1(COC(=O)CCC(=O)O)C(=O)N(c2ccccc2)N(c2ccccc2)C1=O,-11.4% [at 54.9 µM],
Nc1ncnc2c1ncn2[C@@H]1O[C@H](COP(=O)(O)O)[C@@H](O)[C@H]1O,-3.28%,
NS(=O)(=O)c1cc(-c2nn[nH]n2)c(NCc2cccs2)cc1Cl,-13.4%,
CC(C)=CCC/C(C)=C/CO,-7.46%,
Cc1c(C(=O)NCCO)[n+](=O)c2ccccc2n1[O-],-0.0916%,
O=c1[nH]c(=O)c2ccccc2o1,-6.52%,
O=C(O)c1ccc[n+]([O-])c1,-2.79%,
FC(F)(F)C(Cl)Br (stereo not given),1.62%,
O=C(O)c1ccccc1OP(=O)(O)O,,inactive
C[C@@H](N)C(=O)O,,inactive
CC(CN(C)C)C(C)(O)Cc1ccc(Cl)cc1 (stereo not given),-1.81%,
Cc1cc(O)cc(C)c1Cl,-8.96%,
O=C(O)c1ccccc1C(=O)Nc1ccc(S(=O)(=O)Nc2nccs2)cc1,,inactive
Cc1cccc(C)c1NC(=O)CC12CCCN1CCC2,-1.8%,
Cc1c(Cn2ccnc2)c2ccccc2n1CCC(=O)O,-4.63%,
O=C1c2ccccc2C(=O)C1c1ccc(Br)cc1,-2.81%,
